# An excerpt weighted towards active compounds, which were near 19% of everything screened.
# IL-1B inflam inh: qHTS for Inhibitors of Inflammasome Signaling: IL-1-beta AlphaLISA Primary Screen; THP-1 LPS/ATP IL-1B secretion, AlphaLISA, 16 h; hits give low values; activity change, % at 57.5 µM; 360,000 compounds, 4.7% hits; AID 743279, 2014; in the data active = activity change below about -50%; inconclusive = mostly about -30% to -49%; note: % is set by controls: 0 for no effect and ±100 for the full control effect
#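 Secreted IL-1B measured by AlphaLISA bead assay after 16 h compound exposure of THP-1 cells; compounds (final up to 57.5 uM) added 1 h before LPS (250 ng/mL) and ATP (1.25 mM) stimulation; lower signal means less secretion.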
# TGFb inhibitor: qHTS for Inhibitors of TGF-b. 410,000 compounds, 1.2% hits. HepG2 CAGA-GFP TGF-b/SMAD3 reporter, GFP fluorescence, 18 h; TGF-beta stimulated, 500 pg/mL final. AID 588855, 2011. Potency, µM (doses to about 46.1 µM), for the others: top-dose activity, negative = inhibition, actives largely listed as inhibitors; note: potency is the fitted concentration of half-maximal effect; % is set by controls: 0 for no effect and ±100 for the full control effect; nearly all actives have a fitted effect of over 65% in size
#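 Smad-responsive CAGA-GFP expression was quantified in HEPG2 cells exposed to compounds and 500 pg/mL final TGF-beta for 18 h at 37 degrees C; unstimulated wells defined full inhibition.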
# HepG2 tox: qHTS for Inhibitors of TGF-b: Cytotox Counterscreen | Potency, µM (highest dose often 46.1 µM), for inactives: at the highest dose activity change, negative = cytotoxicity, hits mostly cytotoxic | 410,000 compounds, 0.76% hits | AID 588856, 2011 | HepG2 CAGA-GFP viability, ATP luminescence, 18 h; note: potency is the fitted concentration of half-maximal effect
#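 HepG2 CAGA-GFP cells (1000/well, DMEM with 1% FBS) received compound, then TGF-beta at 500 pg/mL final, and were incubated 18 hours at 37 degrees C. Viability was read by CellTiter-Glo luminescence. Media-only wells were set as complete cell-killing and DMSO as no toxicity.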
# TDP1 cell CPT: qHTS for Inhibitors of human tyrosyl-DNA phosphodiesterase 1 (TDP1): qHTS in cells in presence of CPT | chicken DT40 Tdp1-/-;hTDP1 cells + 20 nM CPT, ATP luminescence, 48 h | 420,000 compounds, 12% hits | Potency, µM (titrated, usually from 46.2 µM), inactives show top-dose activity change, negative = growth inhibition, actives largely listed as inhibitors; note: potency is the fitted concentration of half-maximal effect; % is set by controls: 0 for no effect and ±100 for the full control effect; nearly all actives have a fitted effect of over 55% in size
#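 Cell growth measured by CellTiter-Glo luminescence after a minimum 48 h, 37 C compound exposure with 20 nM CPT in Tdp1-knockout DT40 cells stably expressing hTDP1, seeded 400/well; qHTS titration format.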
# TDP1 inh: qHTS Assay for Inhibitors of Tyrosyl-DNA Phosphodiesterase (TDP1) | Tyrosyl-DNA phosphodiesterase 1 (Homo sapiens), Q9NUW8 | recombinant TDP1, AlphaScreen DNA substrate cleavage | Potency, µM (doses to about 130 µM), without a hit: at the highest dose activity change, negative = inhibition, actives largely listed as inhibitors | 350,000 compounds, 0.28% hits | AID 485290, 2010; note: potency is the fitted concentration of half-maximal effect; % is set by controls: 0 for no effect and ±100 for the full control effect; nearly all actives have a fitted effect of over 40% in size
# Target sequence (Q9NUW8 whole entry, looked up): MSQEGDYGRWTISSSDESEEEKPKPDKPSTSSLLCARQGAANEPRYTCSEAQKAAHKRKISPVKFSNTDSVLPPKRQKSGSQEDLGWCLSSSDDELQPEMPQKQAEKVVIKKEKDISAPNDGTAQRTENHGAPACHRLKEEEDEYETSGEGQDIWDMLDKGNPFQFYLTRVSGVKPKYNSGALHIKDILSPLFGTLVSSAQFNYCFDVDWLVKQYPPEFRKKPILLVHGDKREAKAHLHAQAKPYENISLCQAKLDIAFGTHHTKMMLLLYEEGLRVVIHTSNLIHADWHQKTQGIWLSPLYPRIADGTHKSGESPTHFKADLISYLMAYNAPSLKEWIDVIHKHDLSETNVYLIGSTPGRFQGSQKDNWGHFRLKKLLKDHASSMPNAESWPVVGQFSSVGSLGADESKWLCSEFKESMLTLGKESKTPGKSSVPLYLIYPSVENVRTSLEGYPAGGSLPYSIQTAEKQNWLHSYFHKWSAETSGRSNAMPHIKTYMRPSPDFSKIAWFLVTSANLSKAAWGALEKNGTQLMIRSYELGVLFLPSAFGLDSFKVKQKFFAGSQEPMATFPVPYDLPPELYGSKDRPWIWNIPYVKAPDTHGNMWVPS
#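 Here, a 5' biotin and 3' phosphotyrosine-FITC DNA oligonucleotide reports Tdp1 activity: intact substrate bridges AlphaScreen beads, while cleavage leaves a 3' phosphate and drops signal. All incubations at room temperature.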
# TDP1 cell noCPT: qHTS for Inhibitors of human tyrosyl-DNA phosphodiesterase 1 (TDP1): qHTS in cells in absence of CPT | DT40 Tdp1-/- hTDP1 cells, no CPT, ATP luminescence, 48 h | Potency, µM (titrated, usually from 46.2 µM), inactives show at the top dose activity change, negative = growth inhibition, usual class: inhibitors | 420,000 compounds, 15% hits | AID 686978, 2013; note: potency is the fitted concentration of half-maximal effect; % is set by controls: 0 for no effect and ±100 for the full control effect; nearly all actives have a fitted effect of over 55% in size
#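 Camptothecin absent (DMSO only). Human TDP1-complemented DT40 knockout cells, 400 cells/well, 37 °C for minimum 48 hr; ATP measured via CellTiter-Glo, 30 min dark incubation, luminescence.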
# Active calls of the source: *; i = inactive; u = inconclusive; x = not tested or not shown; [ ] = dose if it differs, or a comment. Unless noted, calls come from the whole dose curve; as a rule, active = well fitted curve in the direction sought with a large enough effect; inconclusive = small, poorly fitted or top-dose-only effect, or another doubt; inactive = no such curve, though single readings can be large; an effect the other way counts as inactive or inconclusive.
SMILES,IL-1B inflam inh,TGFb inhibitor,HepG2 tox,TDP1 cell CPT,TDP1 inh,TDP1 cell noCPT
COc1ccccc1CN(C(=O)CNC(=O)c1ccco1)C(C(=O)NCC1CCCO1)c1ccccc1 (stereo not given),9,27%,3%,-28%,x,u
CC(=O)Nc1cc(C(=O)NCc2ccccc2)ccc1Sc1ccc(C)cc1,x,0%,-1%,u,8%,u
Cc1cccc(CN2CCC(C(=O)Nc3cccc(-c4cscn4)c3)CC2)n1,-6,u,-25%,u,3%,23µM*
Cc1ccc(-c2csc3ncnc(N4CCN(S(=O)(=O)c5ccc(C#N)cc5)CC4)c23)cc1,7,-5%,2%,u,x,16µM*
CC(C)C(=O)Nc1cccc(C(=O)N2CCCCC2C)c1 (stereo not given),13,-3%,4%,18µM*,5%,15µM*
CCN1CCN(c2cc(C)c3cc(NC(=O)c4ccc(OC)c(OC)c4)ccc3n2)CC1,-26,75%,-31%,15µM*,3%,16µM*
COc1ccc(CC(=O)NCC2CCCN(Cc3ccc(SC)cc3)C2)cc1 (stereo not given),0,-4%,-61%,1%,x,-30%
COc1ccc(CCN2CC(C(=O)OCC(=O)Nc3c(C)nn(-c4ccccc4)c3C)CC2=O)cc1OC (stereo not given),12,-11%,0%,-28%,-15%,-8%
COc1ccc(CCn2c(=O)c3cccnc3n(CC(=O)Nc3c(C)cc(C)cc3C)c2=O)cc1OC,x,-5%,0%,-19%,-3%,u
COc1ccc(NC(=O)c2nc(S(C)(=O)=O)ncc2N(Cc2ccc(C)cc2)Cc2ccco2)cc1Cl,x,-5%,4%,u,6%,18µM*
COc1ccc(CNC(=O)C2CCN(S(=O)(=O)c3cn(C)cn3)CC2)cc1,x,17%,8%,10%,-1%,-2%
COc1ccc(S(=O)(=O)N2CCOC23CCN(S(=O)(=O)c2ccc(C)cc2)CC3)cc1,-13,17%,-20%,u,0%,u
Cc1cccc2c1-c1sc(C(=O)NCCCN3CCCC(C)C3)cc1CO2 (stereo not given),-18,u,-100%,u,3%,21µM*
CN(Cc1cc(Br)cc(Br)c1N)C1CCCCC1,x,x,x,u,-9%,9.4µM*
CCCCCCC=O,x,x,x,x,5%,x
CC(C)=CCc1c(-c2ccc(O)cc2O)oc2cc3c(c(O)c2c1=O)C=CC(C)(C)O3,u,u,-109%,23µM*,x,23µM*
O=C(N/N=C/c1ccc[nH]1)c1ccc(O)cc1,7,7%,-3%,-3%,12%,7%
O=C(NCCN1CCC(n2c(=O)[nH]c3ccccc32)CC1)c1cccc2c1-c1ccccc1C2=O,-95*,x,x,u,x,21µM*
O=C(c1ccccc1)N1CCN(CC(O)COc2ccc(Br)cc2)CC1 (stereo not given),-3,-13%,-24%,u,x,u
CCC1CCC(C(=O)NNC(=O)c2cc(-c3ccco3)[nH]n2)CC1 (stereo not given),-5,6%,-25%,u,3%,u
CN(Cc1ccco1)c1ccnc(-c2ccoc2)n1,x,x,x,4%,3.5µM*,0%
CCCCN1CCC[C@@H]1CNC(=O)c1cc(C#N)c2ccccc2c1OC,x,x,x,u,-12%[56.1 µM],u
NCCCNc1ccc(Br)cn1,x,x,x,2%,x,u
Cc1ccc(S(=O)(=O)N2CCCN(S(=O)(=O)c3ccc4ccccc4c3)CC2)cc1,-16,-2%,3%,8.2µM*,2%,u
COc1ccc(/C=C2/N=C3CCCCCN3C2=O)cc1OC,-4,3%,0%,u,5%,29µM*
SMILES,IL-1B inflam inh,TGFb inhibitor,HepG2 tox,TDP1 cell CPT,TDP1 inh,TDP1 cell noCPT
CCCCSCCCNC(=O)C1CCC(CNS(=O)(=O)c2ccccc2)CC1 (stereo not given),-1,0%,-23%,16µM*,3%,u
Cc1nc2ccccn2c1C(=O)NC1CCCc2ccccc21 (stereo not given),55,u,-27%,7.3µM*,-7%,7.3µM*
CC(=O)c1ccc(C(=O)N2CCCC(N3CCN(c4ccc(F)cc4)CC3)C2)s1 (stereo not given),i,22%,0%,u,-5%,u
O=C(CN1CCN(C(C(=O)Nc2cc(C(F)(F)F)ccc2Cl)c2ccccc2)CC1)NC1CC1 (stereo not given),0,-9%,-10%,21µM*,x,u
Cc1ccc(S(=O)(=O)Nc2ccc(N3CCCCC3)cc2)cc1,5,-4%,-5%,u,7%,u
O=C1c2ccc3c4c(ccc(c24)C(=O)N1c1cccc(O)c1)C(=O)N(c1cccc(O)c1)C3=O,-13,4µM*,4.5µM*,4.1µM*,x,6.5µM*
c1coc(CNc2nc[n+]3c4c2ncn4CC3)c1,x,x,x,-21%,0%,-21%
CCC(C)C(CO)NCCCn1cnc2c(SC)ncnc21 (stereo not given),53,-8%,-21%,0%,x,-5%
CCOc1cccc2sc(N(CCCN(C)C)C(=O)c3ccc(C(=O)c4ccccc4)cc3)nc12,-88*,u,-82%,u,10%,-5%
COc1ccc([C@H]2CC(=O)C=C(c3cc4ccccc4s3)C2)cc1OC,u,24%,0%,u,5%,u
CCCCCCSc1cccc(-c2nc3ccc(C)cn3c2NC2CCCCC2)c1,-4,-3%,-29%,u,0%,u
COc1cccc(C(=O)N2c3ccccc3Sc3ccccc32)c1,-11,u,-27%,12µM*,3%,16µM*
CCc1ccc(NC(=O)c2nnn(Cc3cccc(C(F)(F)F)c3)c2N)cc1,x,-9%,3%,-19%,5%,-24%
CCOc1ccc(OCC(=O)NCCS(=O)(=O)N2CCN(c3cccc(Cl)c3)CC2)cc1,x,-8%,-16%,u,-5%,u
C=C1CCN(C(CC(C)C)C(=O)O)S(=O)(=O)c2ccccc21 (stereo not given),x,-2%,3%,x,3%,x
O=C(Nc1ccc(OC(F)(F)F)cc1)c1ccccc1-n1cnnn1,-29,0%,-15%,3%,1%,7%
